# From PubChem BioAssay (NCATS)
# Records with an inconclusive call do not appear. Values without a mark were called inactive. Active and inactive are the calls of the source. Calls follow the shape of the dose curve; as a rule, active = well fitted cell-killing curve with a large enough effect; inconclusive = small, poorly fitted or top-dose-only effect, or effect the other way; inactive = flat fitted curve, though single readings scatter.
# System: JEG-3
# Experiment: Primary qHTS to identify gynecologic anti-cancer compounds using libraries of approved drugs and bioactive compounds (AID 1345084); also: nearly all actives have a fitted effect of over 55% in size
# Settings: Gynecologic cancer cell panel viability, ATPlite luminescence, 48 h; series mostly up to 57.5 µM; activity change, negative = cytotoxicity: at the top concentration
# Summary of the method: (§1)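 Five-concentration response, 48 h; readout is ATP-driven luciferase luminescence.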
# % is scaled to controls: 0 for no effect and ±100 for the full control effect; potency is read from the fitted curve at half-maximal effect.
Structure (SMILES),"activity change, negative = cytotoxicity [%]",Potency
CCCCCCCCCCOCC(O)CN (stereo not given),11.3,–
Cc1c(C)n(Cc2ccccc2)c2ccc(C(=O)OCCN(C)C)cc12,10.3,–
O=C1OCCN1/N=C/c1ccc([N+](=O)[O-])o1,-16.6,–
CCN(CC)CCOC(=O)C(c1ccccc1)C1CCCCC1 (stereo not given),-26,–
O=C(CCCN1CCC(O)(c2ccc(Br)cc2)CC1)c1ccc(F)cc1,-0.418,–
CC(O)(P(=O)(O)O)P(=O)(O)O,-25.6,–
CCCCOc1ccc(C(=O)CCN2CCCCC2)cc1,-1.05,–
Clc1ccc2c(c1)CCc1cccnc1C2=C1CCNCC1,1.95,–
CCCOC(C(=O)OC1CCN(C)CC1)(c1ccccc1)c1ccccc1,14.4,–
COc1ccc(/C=C/C(=O)c2ccc(OC)cc2OC)cc1,-17.4,–
CCOc1ccc(Cc2nccc3cc(OCC)c(OCC)cc23)cc1OCC,-6.45,–
COC1=CC(=O)C[C@@H](C)[C@]12Oc1c(Cl)c(OC)cc(OC)c1C2=O,-6.1,–
Oc1c(I)cc(I)c2cccnc12,-2.79,–
C[C@H]1C[C@H]2[C@@H]3CCC4=CC(=O)C=C[C@]4(C)[C@@]3(Cl)[C@@H](O)C[C@]2(C)[C@@]1(O)C(=O)CO,0.473,–
O=C(COc1ccc(Cl)cc1)N1CCN(Cc2ccc3c(c2)OCO3)CC1,3.4,–
Cc1cccc(C)c1NC(=O)CN1CCN(CCCC(c2ccc(F)cc2)c2ccc(F)cc2)CC1,16.1,–
C[C@]12CCC(=O)C=C1[C@@H]1C[C@@H]1[C@H]1[C@@H]3[C@@H]4C[C@@H]4[C@@]4(CCC(=O)O4)[C@@]3(C)CC[C@@H]12,-13.5,–

Structure (SMILES),"activity change, negative = cytotoxicity [%]",Potency
CC1=C(C(=O)OC(C)C)C(c2cccc([N+](=O)[O-])c2)C(C(=O)OC2CN(C(c3ccccc3)c3ccccc3)C2)=C(N)N1 (stereo not given),-3.51,–
COc1cc2c(cc1OC)C(C(C(=O)N(CCc1ccc(OC)c(OC)c1OC)CCc1ccc(OC)c(OC)c1OC)c1ccccc1)=NCC2 (stereo not given),1.94,–
CCN(CC)CCOc1ccc(C(O)(Cc2ccc(Cl)cc2)c2ccc(C)cc2)cc1 (stereo not given),-26.1,–
COc1cccc2c1C(=O)c1c(O)c3c(c(O)c1C2=O)C[C@@](O)(C(=O)CO)C[C@@H]3O[C@H]1C[C@H](N)[C@H](O)[C@H](C)O1,–,2.82 µM (active)
c1ccc(CNCCNCc2ccccc2)cc1,14,–
C=C1C[C@H]2[C@@H]3C=C(C)C4=CC(=O)CC[C@]4(C)[C@H]3CC[C@]2(C)[C@@]1(OC(C)=O)C(C)=O,-7.84,–
CCN(CCCc1ccccc1)CCCc1ccccc1,-13.6,–
O=C(CCN1CCC(c2ccccc2)C1)c1ccc2c(c1)OCCO2 (stereo not given),5.35,–
CN(C)CC/C=C1\c2ccccc2Sc2ccc(Cl)cc21,-1.93,–
COc1cccc(CCc2ccccc2OCC(CN(C)C)OC(=O)CCC(=O)O)c1 (stereo not given),2.97,–
CN1CCC(=C2c3ccccc3Sc3ccccc32)CC1,1.33,–
CN1CCN(CCCN2c3ccccc3Sc3ccc(S(=O)(=O)N(C)C)cc32)CC1,-4.95,–
CC(=O)N/N=C/c1ccc([N+](=O)[O-])o1,4.61,–
CC(=O)c1ccc2c(c1)N(CCCN1CCC(CCO)CC1)c1ccccc1S2,-7.83,–
CN(C(=O)CN(CCO)CC(=O)N(C)C(C)(C)Cc1ccccc1)C(C)(C)Cc1ccccc1,-1,–
CC(C)=CCC1C(=O)N(c2ccccc2)N(c2ccccc2)C1=O,0.0327,–

# System: OV90
# Experiment: as above
# Settings: Gynecologic cancer cell panel viability, ATPlite luminescence, 48 h; series mostly up to 57.5 µM; activity change, negative = cytotoxicity: at the top concentration
# Summary of the method: as §1
Structure (SMILES),"activity change, negative = cytotoxicity [%]",Potency
Cc1c(C)n(Cc2ccccc2)c2ccc(C(=O)OCCN(C)C)cc12,1.1,–
O=C1OCCN1/N=C/c1ccc([N+](=O)[O-])o1,-26,–
CC(O)(P(=O)(O)O)P(=O)(O)O,-6.97,–
CCCCOc1ccc(C(=O)CCN2CCCCC2)cc1,3.28,–
Oc1ccc(Cl)cc1Sc1cc(Cl)ccc1O,-19,–
CCOc1ccc(Cc2nccc3cc(OCC)c(OCC)cc23)cc1OCC,–,7.08 µM (active)
COC1=CC(=O)C[C@@H](C)[C@]12Oc1c(Cl)c(OC)cc(OC)c1C2=O,1.79,–
Oc1c(I)cc(I)c2cccnc12,4.29,–
C[C@H]1C[C@H]2[C@@H]3CCC4=CC(=O)C=C[C@]4(C)[C@@]3(Cl)[C@@H](O)C[C@]2(C)[C@@]1(O)C(=O)CO,-11.8,–
O=C(COc1ccc(Cl)cc1)N1CCN(Cc2ccc3c(c2)OCO3)CC1,-10.2,–
CC1=C(C(=O)OC(C)C)C(c2cccc([N+](=O)[O-])c2)C(C(=O)OC2CN(C(c3ccccc3)c3ccccc3)C2)=C(N)N1 (stereo not given),6.73,–
COc1cc2c(cc1OC)C(C(C(=O)N(CCc1ccc(OC)c(OC)c1OC)CCc1ccc(OC)c(OC)c1OC)c1ccccc1)=NCC2 (stereo not given),15.7,–
CCN(CC)CCOc1ccc(C(O)(Cc2ccc(Cl)cc2)c2ccc(C)cc2)cc1 (stereo not given),–,17.8 µM (active)
COCc1c(C(C)C)nc(C(C)C)c(/C=C/[C@@H](O)C[C@@H](O)CC(=O)O)c1-c1ccc(F)cc1,–,1.78 µM (active)
COc1cccc2c1C(=O)c1c(O)c3c(c(O)c1C2=O)C[C@@](O)(C(=O)CO)C[C@@H]3O[C@H]1C[C@H](N)[C@H](O)[C@H](C)O1,–,4.47 µM (active)
c1ccc(CNCCNCc2ccccc2)cc1,-28,–
C=C1C[C@H]2[C@@H]3C=C(C)C4=CC(=O)CC[C@]4(C)[C@H]3CC[C@]2(C)[C@@]1(OC(C)=O)C(C)=O,-22.7,–
CCN(CCCc1ccccc1)CCCc1ccccc1,–,28.2 µM (active)
O=C(CCN1CCC(c2ccccc2)C1)c1ccc2c(c1)OCCO2 (stereo not given),10.3,–
CC(=O)N/N=C/c1ccc([N+](=O)[O-])o1,7.64,–
CN(C(=O)CN(CCO)CC(=O)N(C)C(C)(C)Cc1ccccc1)C(C)(C)Cc1ccccc1,-12.1,–
CC(C)=CCC1C(=O)N(c2ccccc2)N(c2ccccc2)C1=O,-7.5,–
